Marburg entry inh – blocks Marburg virus binding to or entry into cells; Marburg virus pseudotyped entry inhibition, cell reporter; Potency, µM (series often up to 37.8 µM), for the others: at the top dose activity change, negative = inhibition, actives largely listed as inhibitors; hit rate 1.8% among 300,000; calls by dose curve; tested in HEK293 cells; note: potency is the fitted concentration of half-maximal effect; % is set by controls: 0 for no effect and ±100 for the full control effect
Lassa entry inh – inhibitors of Lassa virus binding or cell entry | Lassa virus pseudotype entry inhibition, cell reporter | hit rate 1.2% among 300,000 | Potency, µM (top dose mostly 37.9 µM), inactives show top-dose activity change, negative = inhibition, actives largely listed as inhibitors; calls by dose curve; tested in HEK293 cells; note: potency is the fitted concentration of half-maximal effect; % is set by controls: 0 for no effect and ±100 for the full control effect; nearly all actives have a fitted effect of over 50% in size
Shiga inhibitor – Shiga toxin inhibition | Vero cells, Shiga toxin protein synthesis inhibition reporter | hit rate 9.2% among 290,000 | inhibition, % at 38.7 µM; in the data active = inhibition mostly above about 28%, no sharp cut-off; inactive = mostly below about 43%; note: 0% is about no effect
Pf growth 96h – P. falciparum growth inhibition at 96 hours; P. falciparum luciferase reporter growth, 96 h; hit rate 6.9% among 320,000; Potency, µM (doses to about 28.7 µM), for inactives: at the top dose activity change, negative = inhibition, hits mostly inhibitors; note: potency is the fitted concentration of half-maximal effect; % is set by controls: 0 for no effect and ±100 for the full control effect
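P. falciparum expressing integrated firefly luciferase grown in erythrocytes (2% hematocrit, 0.05% parasitemia final) with compounds for 96 hours at 37 C, 5% CO2. Growth inhibition read as loss of luminescence after adding luciferase detection reagent.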
Pf growth 48h – inhibits P. falciparum growth in the first generation, 48 h; hit rate 5.9% among 310,000; Potency, µM (top dose mostly 28.7 µM), inactives show at the top dose activity change, negative = inhibition, usual class: inhibitors; P. falciparum luciferase growth in erythrocytes, 48 h; note: potency is the fitted concentration of half-maximal effect; % is set by controls: 0 for no effect and ±100 for the full control effect
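Erythrocytes infected with P. falciparum carrying an integrated firefly luciferase reporter (2% hematocrit, 0.1% parasitemia final) were exposed to compounds in RPMI 1640 with 0.5% Albumax at 37 C, 5% CO2. Growth inhibition was scored as reduced luminescence.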
Cycloheximide cs – affects cycloheximide protein synthesis inhibition readout, counter-screen | AID 2314 | max response, % | cell reporter, cycloheximide protein synthesis inhibition counterscreen | hit rate 12% among 300,000; in the data active = max response mostly above about 13%, no sharp cut-off; inactive = mostly below about 14%; note: read at 38.3 µM for the half of the compounds with a filed dose; 0% is about no effect
Starred values were filed as active, the others as inactive; i = inactive; ? = inconclusive; nt = not tested or not shown; [ ] = remark or other dose. An excerpt weighted towards active compounds, which were near 19% of everything screened. Unless noted, calls come from the whole dose curve; as a rule, active = well fitted inhibition curve with a large enough effect; inconclusive = small, poorly fitted or top-dose-only effect, or another doubt; inactive = no such curve, though single readings can be large or run the other way.

SMILES	Marburg entry inh	Lassa entry inh	Shiga inhibitor	Pf growth 96h	Pf growth 48h	Cycloheximide cs
O=C1NC(c2ccc(F)cc2)Oc2ccccc21 (stereo not drawn)	nt	nt	-16	-56%	0%	-1
O=C(c1ccc([N+](=O)[O-])s1)N1CCN(c2ccc(C(F)(F)F)cn2)CC1	2%	24%	42	3.3µM*	?	8
O=c1c(Oc2ccccc2Br)c(C(F)(F)F)oc2c(CN3CCCC3)c(O)ccc12	13%	-12%	16	2.1µM*	10µM*	-4
CCCN1CCc2c(sc(NC(=O)c3ccc(S(=O)(=O)N(C)c4ccccc4)cc3)c2C(=O)NC)C1	?	?	20	2.6µM*	3.3µM*	6
COc1ccccc1C(CCN(Cc1cccs1)C(C)=O)c1ccco1 (stereo not drawn)	?	-9%	15	13µM*	7.4µM*	-7
Cn1cnc(S(=O)(=O)Nc2ccccc2C(=O)NCC2CC2)c1	4%	0%	-6	39%	4.7µM*	-1
COc1cccc2cc(C(=O)NC3CC4CCC3C4)oc12 (stereo not drawn)	-1%[46.1 µM]	?	21	5%	?	14*
Cc1ccccc1NC(=O)CN1CCN(C(=O)c2ccco2)CC1	nt	nt	-10	1%	?	1
CC1CC(C)CN(CCCNC(=O)c2ccc3nc(N4CCCCC4)sc3c2)C1 (stereo not drawn)	nt	nt	15*	64%	-7%	17*
CC[C@@H](C)[C@H]1O[C@]2(CC[C@@H]1C)C[C@@H]1C[C@@H](C/C=C(\C)[C@@H](O[C@H]3C[C@H](OC)[C@@H](O[C@H]4C[C@H](OC)[C@@H](O)[C@H](C)O4)[C@H](C)O3)[C@@H](C)/C=C/C=C3\CO[C@@H]4[C@H](O)C(C)=C[C@@H](C(=O)O1)[C@]34O)O2	6.3µM*	?	nt	nt	nt	nt
CC1(C)CC(=O)C=C(NCc2ccco2)C1	22%	12%	-2	?	-8%	-2
CCc1ccc(OCCSc2nc3ccccc3n2CC(=O)N2CCCCC2)cc1	-6%[46.1 µM]	-19%[46.1 µM]	nt	nt	nt	nt
CC1C/C(=N/NC(=O)c2ccc(CSc3nc4ccccc4[nH]3)cc2)CC(C)(C)C1 (stereo not drawn)	10%	?	17	?	9%	6
Cc1oc2cc3oc(=O)c(CCC(=O)NCCCN4CCCC4=O)c(C)c3cc2c1C	nt	nt	8	-20%	-9%	2
Cc1cc2ncn(C(=O)c3ccc(F)cc3)c2cc1C	-7%	3%	1	33%	24%	-1
Brc1ccc(/C=N/Nc2ccccn2)cc1	?	13%[46.1 µM]	182*	?	56%	40*
O=C(NCC(c1ccco1)N1CCN(c2ccc(F)cc2)CC1)C(=O)NC1CCCCC1 (stereo not drawn)	6%	?	nt	11%	9%	nt
CCOc1ccc(/C=N/Nc2ccccn2)cc1	nt	nt	70*	7%	i	34*
Cc1ccc(C23CC4CC(CC(NC(=O)NCCN(C)C)(C4)C2)C3)cc1	?	?	-21	?	nt	-3
COc1cc(NC(=O)c2cccs2)c(C(=O)OCC(=O)NC(=O)NC(C)(C)C)cc1OC	4%[46.1 µM]	14%	-10	-19%	nt	-1
O=C(N/C(=C/c1ccccc1)C(=O)N1CCCCC1)c1ccc(Br)o1	-3%	-24%	2	-6%	-7%	1
COc1ccc(NC(=O)c2ccccc2NC(=O)c2ccccc2C(=O)O)c(OC)c1	nt	nt	53*	49%	?	11*
COc1cccc(N2C(=O)CN(Cc3ccc(OC)c(OC)c3)C2=S)c1	0%[46.1 µM]	-10%[46.1 µM]	-13	?	1.5µM*	5
CCOC(=O)C(C(=O)NCc1ccc(C)cc1)c1ncc(C(F)(F)F)cc1Cl (stereo not drawn)	27%	?	-10	51%	1%	-2
COc1ccc(N2CCN(C(CNC(=O)c3cccc(Cl)c3)c3cccnc3)CC2)cc1 (stereo not drawn)	-20%	-25%	-6	1.9µM*	?	-2
SMILES	Marburg entry inh	Lassa entry inh	Shiga inhibitor	Pf growth 96h	Pf growth 48h	Cycloheximide cs
CCOC(=O)CSc1nc2ccccc2c(=O)n1C	?	-8%	-8	-20%	?	-4
c1ccc(-c2nnc(-c3c[nH]c4ccccc34)nc2-c2ccccc2)cc1	?	?	-3	nt	?	0
CCOC(=O)C1C(c2ccc(O)c(OCC)c2)NC(=S)NC1(O)C(F)(F)F (stereo not drawn)	4%	14%	11	4%	16%	-4
CCOC(=O)C1CCN(CC(=O)c2ccc(O)c(C)c2O)CC1	nt	nt	0	?	-10%	-2
CC(=O)Nc1ccc2c(c1)C(=O)N(c1cccc(C)c1)C2=O	4%[46.1 µM]	1%	14	33%	26%	7
COc1ccc(CNC(=O)COC(=O)Cc2ccc(Cl)cc2Cl)cc1	nt	nt	-8	64%	14%	-4
CCc1nc2sc3c(c2c(=O)n1NC(=O)CCl)CCCC3	-25%	2%	-13	nt	11%	-5
Cc1[nH]c2ccc(F)cc2c(=O)c1SC(F)(F)C(F)F	5%	8%	1	-15%	13µM*	1
CC(=O)c1ccc2c(c1)N(CCCN1CCC(CCO)CC1)c1ccccc1S2	nt	nt	nt	?	8.1µM*	nt
CCC(=O)NC(c1cccc([N+](=O)[O-])c1)c1c(OC(C)=O)ccc2ccccc12 (stereo not drawn)	?	?	9	23%	13µM*	-1
CCOc1ccc(Cc2nc(N)nc(N)n2)cc1	-7%	3%	20	?	?	-1
COC(=O)C1CCc2sc(NC(=O)Cc3ccccc3)c(C(=O)Nc3ccc(Cl)cc3)c21 (stereo not drawn)	nt	nt	-6	nt	nt	32
COc1ccccc1/C=C1\SC(=S)N(NS(=O)(=O)c2ccccc2)C1=O	-1%[46.1 µM]	3%	16	9%	-16%	7
O=C1NCCNC1(c1c[nH]c2ccccc12)C(F)(F)F (stereo not drawn)	nt	nt	-20	1µM*	nt	-7
N#C/C(=C\c1cn(CC(=O)O)c2ccccc12)C(=O)NCc1ccccc1	nt	nt	-4	?	2%	-1
CCN1/C(=C/C=C/c2sc3ccccc3[n+]2CC)Sc2ccccc21	nt	nt	nt	0.15µM*	0.33µM*	nt
COc1ccc(/C=C/C(=O)NC(=S)NNC(=O)c2cc(OC)c(OC)c(OC)c2)cc1	nt	nt	-4	?	15µM*	8
O=C(COc1ccc(F)cc1)c1c(O)cc(O)cc1O	nt	nt	119*	?	-23%	48*
O=C(Nc1ccc2ccccc2c1)N1CCN(c2ncccc2C(F)(F)F)CC1	?	-19%	-17	?	?	1
Cc1ccc(S(=O)(=O)n2nc(OC(=O)c3ccccc3F)cc2N)cc1	-6%[46.1 µM]	-9%	-10	12µM*	10%	-2
NC(=O)CC(NC(=O)Cc1ccc(Br)cc1)c1ccc(NCCN2CCCC2)c([N+](=O)[O-])c1 (stereo not drawn)	nt	nt	7	?	20%	2
CCOC(=O)N1CCN(c2ccnc3cc(Cl)ccc23)CC1	?	4%	21	2.3µM*	2.6µM*	-3
O=c1cc(CO)occ1OCc1cccc(F)c1	26%	8%	16	40%	45%	14
CCC(C)NC(=O)CSc1n[nH]c(=O)n1CCc1ccccc1 (stereo not drawn)	3%[46.1 µM]	-15%	-13	20%	10%	-3
O=C(COc1ccccc1Cl)Nc1ccc2c(c1)OCO2	?	?	71*	-12%	219%	42*
COc1ccccc1CNC(=O)CN1C(=O)NC2(CCC(C)CC2)C1=O (stereo not drawn)	-19%[46.1 µM]	-10%[46.1 µM]	nt	nt	nt	nt
CC[C@@]12C(=O)N(c3cccc(Br)c3)C(=O)N1[C@H](c1ccc(Br)cc1)[C@@H]1C(=O)N(C(C)(C)C)C(=O)[C@@H]12	nt	nt	nt	4.7µM*	10µM*	nt
N=C1/C(=C/c2coc3ccccc3c2=O)C(=O)N=C2SC(c3ccco3)=NN12	5%[46.1 µM]	?	-3	23%	0%	7
CN1CCC(OC(c2ccccc2)c2ccccc2)CC1	?	?	-6	?	-17%	-2
